From PubChem BioAssay
Only some compounds are listed: those with a hit (about 4.7% of all), similar ones and a draw of the others.
D1 potentiator: potentiators of human D1 dopamine receptor. HEK293 TREx D1 cells, calcium flux, dopamine EC20 potentiation. 360,000 tested, 0.036% active. AID 504651. P21728. potentiation, % at 10 µM; in the data active means potentiation above about 30%
Target sequence (P21728 whole entry, looked up): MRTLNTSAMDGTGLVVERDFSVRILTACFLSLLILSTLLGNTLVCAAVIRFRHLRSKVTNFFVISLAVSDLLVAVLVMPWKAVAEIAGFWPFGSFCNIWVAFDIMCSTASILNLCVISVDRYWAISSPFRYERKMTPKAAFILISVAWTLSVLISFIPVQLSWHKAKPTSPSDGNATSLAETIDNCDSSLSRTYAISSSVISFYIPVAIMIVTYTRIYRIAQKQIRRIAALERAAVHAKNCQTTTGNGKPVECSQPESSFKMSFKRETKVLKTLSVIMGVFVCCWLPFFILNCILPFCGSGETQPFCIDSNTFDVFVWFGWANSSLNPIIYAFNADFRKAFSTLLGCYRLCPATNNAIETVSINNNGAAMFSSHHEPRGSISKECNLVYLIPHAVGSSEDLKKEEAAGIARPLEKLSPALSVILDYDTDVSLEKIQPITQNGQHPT
TRHR agonist: agonists of human TRH receptor | activation, % at 2 µM | TRHR cells, calcium flux fluo-8, FDSS agonist mode | P34981 | 360,000 tested, 0.18% active
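Fluo-8-loaded TRHR cells; 10 s baseline, compound added, kinetic Ca2+ fluorescence read 1/s, agonist mode.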
D1 ag: human D1 receptor agonism. P21728. HEK293 T-REx D1 cells, calcium flux, agonist mode. activation, % at 2 µM. 360,000 tested, 1% active
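Tetracycline-induced HEK293 TREx D1 cells, force-coupled to calcium signalling, were dye-loaded with a no-wash calcium kit. Compound was pin-added after a 10 s baseline. Fluorescence was read kinetically at 1 cycle/s for 180 s, with calcium rises flagged as agonism.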
TRHR PAM: allosterically enhances the human TRH receptor; P34981; TRHR cells, fluo-8 calcium fluorescence, EC20 TRH enhancement; enhancement, % at 2 µM; 360,000 tested, 0.66% active; AID 493056; in the data active means enhancement above about 30%
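Enhancer read-out: after compound pinning and an initial kinetic agonist-mode read, an EC20 of TRH (10 nM final) was injected and fluo-8 calcium signal (Ex 480/Em 530) followed at 1 s/cycle for 100 cycles in TRHR-expressing cells.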
D1 antag: blocks dopamine activation of the human D1 receptor. P21728. HEK293 TREx D1 cells, calcium flux, dopamine EC80; active compounds read low. activity change, negative = inhibition, % at 10 µM. 360,000 tested, 3.2% active; in the data active means activity change below about -30%
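Using tetracycline-induced force-coupled D1 Hek293 cells and a calcium dye, signals were followed for 180 s after compound, then for 180 s after EC80 dopamine, to detect inhibitors.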
Large screens that a line does not name were inactive; ! = a repeat was not active. Unless noted, no stated cut-off is given here; in the data, active means activation above about 30%; inactive means the rest.

COc1ccc(-c2noc(N3CCC(C(=O)N4CCN(c5ccccc5OC)CC4)CC3)n2)cc1	D1 antag -56.1
Cc1ccc(S(=O)(=O)N2CCOC2CNC(=O)C(=O)NCCN(C)C)cc1 (stereo not given)	TRHR PAM 36.8
CC(=O)c1c(C)nc2nc(-c3ccccc3)nn2c1C	none
CCN(CC)S(=O)(=O)c1ccc(NC(=S)NC(=O)CC(C)C)cc1	D1 antag -33
O=C(NCc1ccc(F)cc1)C1CCN(C(=O)c2ccc(-n3ccc4ccccc43)s2)CC1	D1 antag -31
COc1ccc(-n2cc(CNC3CCN(C)CC3)c(-c3cccc(F)c3)n2)cc1	D1 ag 46.2
Cc1nc(C)c(-c2csc(N)n2)s1	D1 antag -31
Cc1ccc(C(=O)NN2C(=O)c3ccc(S(=O)(=O)c4ccc(C(=O)O)cc4)cc3C2=O)cc1	D1 antag -42.7
CN(C(=O)COC(=O)c1ccccc1OCc1ccc(F)cc1)C1CCS(=O)(=O)C1 (stereo not given)	D1 antag -31.4
Cc1cc(S(=O)(=O)NC2CCCCC2)c(C)s1	D1 antag -30.4
CCCc1cc(C(=O)Nc2cc(Cl)ccc2O)no1	none
O=C(c1cc(-c2ccccc2Cl)nc2ccccc12)N1CCC1	none
COc1ccc(-c2cn3nc(N4CCCC(C(=O)NCc5ccccc5C)C4)sc3n2)cc1 (stereo not given)	none
CCc1ccc(-c2[nH]c3c(c2-c2sc(C)c(C(=O)OC)c2O)c(=O)n(C)c(=O)n3C)cc1	none
Cc1ccc2nc(-c3cccc(NC(=O)c4cccc5c(Cl)cccc45)c3)oc2c1	none
COc1ccc(Br)cc1CN(C)CC(=O)Nc1ccccc1Cl	none
CCOc1ccc(N2CC(NC(=O)c3ccc(S(=O)(=O)N4CCOCC4)cc3)CC2=O)cc1 (stereo not given)	none (no result: D1 antag)
COc1ccccc1-c1noc(-c2ccccc2)n1	none
CCCc1n[nH]c2c1C(=O)CC(C)(C)C2	D1 potentiator 33.1
Cc1ccc(-c2nc(SCC(=O)Nc3cc(S(=O)(=O)N4CCCCC4)ccc3Cl)n[nH]2)cc1	D1 antag -35
CCOc1ccc(-c2nn(CC(=O)NC3CCCCC3)c3c2cnc2ccc(C)cc23)cc1	none
CCOC(=O)c1ccc(NC(=O)Cn2cc3c(n2)CCC(C)C3)cc1 (stereo not given)	D1 antag -30
CC1CCc2cc(F)cc3c(O)c(C(=O)NCC4CCCO4)c(=O)n1c23 (stereo not given)	D1 antag -77
Cc1cccc(N2CCN(CCNC(=O)Nc3ccc(Cl)cc3)CC2)c1C	D1 ag 30, D1 antag -33
CCc1cccc(NC(=O)C(Cc2ccccc2)NS(=O)(=O)c2ccc3c(c2)c(=O)n(C)c(=O)n3C)c1 (stereo not given)	none
COc1ccc(COC(=O)CCS(=O)(=O)c2ccc(C)cc2)cc1	D1 antag -44
COc1ccc(-c2noc(N3CCC(C(=O)NCc4ccc(F)cc4)CC3)n2)cc1	D1 antag -36.2
CCOc1ccc(NC(=O)CN(C)C(=O)c2ccccc2Cc2ccccc2)cc1OCC	D1 antag -45 (no result: D1 potentiator)
COc1ccc(NC(=O)C2CCCN(S(=O)(=O)c3ccc(Cl)cc3)C2)cc1 (stereo not given)	none
Cn1nc(-c2ccccc2)cc1NC(=O)Nc1ccc(F)cc1	D1 antag -44
COc1ccc(C2NCCc3c2[nH]c2ccccc32)cc1CN1CCc2cc(OC)c(OC)cc2C1C (stereo not given)	D1 ag 36, D1 antag -54
COc1ccc(CCC(C)NC2C3CC4CC(C3)CC2C4)cc1 (stereo not given)	D1 antag -71.2
COC(=O)c1c(C)sc(-c2c(-c3ccc(F)cc3)[nH]c3[nH]c(=O)[nH]c(=O)c23)c1O	TRHR agonist 56, D1 ag 131
CCN1CCN(c2ccc(NC(=O)c3ccc(C#N)cc3F)cc2Cl)CC1	D1 antag -43.3
CN(C(=O)CSc1nc2ccccc2n1CC(=O)NCc1ccc(F)cc1)c1ccc(F)cc1	D1 antag -31.8
COc1ccc(N2CCN(C(=O)C3CCN(S(=O)(=O)c4cn(C)cn4)CC3)CC2)cc1	none
COc1ccc(CCNC(=O)C2CC(c3ccc([N+](=O)[O-])cc3)=NO2)cc1 (stereo not given)	none
CCN(Cc1ccccc1)S(=O)(=O)c1ccc(S(=O)(=O)N2CCN(CCC#N)CC2)cc1	D1 antag -42
CCc1nnc2c3ccccc3nc(Nc3cc(C)cc(C)c3)n12	none
CCOc1ccc(NS(=O)(=O)c2ccc(C(=O)N3CC(C)OC(C)C3)cc2)cc1 (stereo not given)	D1 ag 113, D1 antag -59
CCCCOc1ccc(CSc2nc(C)[nH]c2[N+](=O)[O-])cc1[N+](=O)[O-]	D1 antag -31
O=C1C2CCCCN2C(=O)N1CCCCN1CCN(c2ccc(F)cc2)CC1 (stereo not given)	none
CCc1ccc(S(=O)(=O)Nc2cccc(-c3ccc(N4CCCCC4)nn3)c2)s1	none
CCC(=O)Nc1cc(-c2nc3ccccc3s2)c(Cl)cc1Cl	none
COc1cc(NC(=O)Cc2c(C(=O)O)n(C)c3ccccc23)cc(OC)c1OC	D1 antag -106
COc1ccc(C(C)NC(=O)CN(c2cc(OC)ccc2OC)S(=O)(=O)c2ccccc2)cc1 (stereo not given)	none
Cc1ccc(OCC(=O)O/N=C(\N)c2ccncc2)c(C)c1	D1 antag -31 (no result: D1 potentiator)
COc1ccc(S(=O)(=O)N2CCC(N3CCN(Cc4ccccc4)CC3)CC2)cc1	TRHR PAM 31
CC(C)CCOP(=O)(c1ccc(N(C)C)cc1)C(Nc1ccccc1)c1ccc(N(C)C)cc1 (stereo not given)	none
Cc1nc(-c2ccc(S(=O)(=O)N(Cc3ccccc3)C(C)C)cc2)co1	none
COc1cccc(CNC(=O)C2CCCN(c3nn4cc(-c5ccc(C)cc5)nc4s3)C2)c1 (stereo not given)	none
CC(C)(C)c1ccc(O)c(N=Cc2cc(Br)ccc2O)c1	none
Clc1ccc2c(c1)C(N1CCNCC1)=Nc1ccccc1O2	D1 antag -71
CC(C)(C)NC(=O)CN(Cc1ccc2c(c1)OCO2)C(=O)CCC(=O)Nc1nccs1	TRHR PAM 36
COc1ccc(-n2c(SCC(=O)NCc3ccccc3)nc3c([nH]c4ccccc43)c2=O)cc1	none
COc1ccc(C(=O)Nc2cc(-c3nc4ccccc4s3)ccc2OC)cc1	none
COc1ccccc1-c1nnc(SCC(=O)Nc2ccc(N3CCOCC3)cc2)n1C	D1 antag -36
O=C(Nc1ccc2c(c1)OCO2)c1cnn2c(C(F)(F)F)cc(-c3ccco3)nc12	none
COc1ccc(-n2ncc3c2ncn2nc(-c4ccc(Cl)cc4Cl)nc32)cc1	none
Cc1ccc(-c2nc(Nc3ccc(O)cc3)c3ccccc3n2)cc1	none
COC(=O)c1cc(-c2ccc(S(=O)(=O)N3CCCC(C)C3)cc2)c(C(F)(F)F)s1 (stereo not given)	D1 antag -41
Cc1ccc2cccc(NC(=O)c3ccc(C#N)cc3F)c2n1	none
Cc1cccc(-n2nnnc2SCC(=O)Nc2ccc(N3CCN(C)CC3)cc2)c1	none
COc1ccc(Cn2c(CNS(=O)(=O)c3ccc(Cl)s3)nc3cccnc32)cc1	none
